# Pf growth 96h = inhibits malaria parasite growth, 96 h. P. falciparum luciferase reporter growth, 96 h. Potency, µM (highest dose often 28.7 µM), most hits filed as inhibitors. 6.9% of 320,000 active
#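 Infected RBCs, 2% Hct / 0.05% parasitemia final; luciferase-reporter P. falciparum; cpd 96 h, 37 C, 5% CO2; luciferase detection reagent; luminescence.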
# HCV inhibitor = HCV inhibition; Potency, µM (series often up to 41.8 µM), actives largely listed as inhibitors; AID 651820; Huh7.5.1 HCVcc-Cre infection, luciferase reporter, 44 h; 3.4% of 340,000 active
#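 1,000 cells/well; 4 h culture; + compound; + HCVcc-Cre (~0.5 moi); 44 h; luciferase substrate, RT 15 min; read 15 sec.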
# AmpC detergent = blocks E. coli AmpC beta-lactamase in detergent assay; P00811; AmpC hydrolysis of nitrocefin, absorbance 480 nm, 0.01% Triton; Potency, µM (top dose mostly 114 µM), usual class: inhibitors; 0.041% of 370,000 active; AID 485294; note: nearly all actives have a fitted effect of over 25% in size
# Target sequence (P00811 whole entry, looked up): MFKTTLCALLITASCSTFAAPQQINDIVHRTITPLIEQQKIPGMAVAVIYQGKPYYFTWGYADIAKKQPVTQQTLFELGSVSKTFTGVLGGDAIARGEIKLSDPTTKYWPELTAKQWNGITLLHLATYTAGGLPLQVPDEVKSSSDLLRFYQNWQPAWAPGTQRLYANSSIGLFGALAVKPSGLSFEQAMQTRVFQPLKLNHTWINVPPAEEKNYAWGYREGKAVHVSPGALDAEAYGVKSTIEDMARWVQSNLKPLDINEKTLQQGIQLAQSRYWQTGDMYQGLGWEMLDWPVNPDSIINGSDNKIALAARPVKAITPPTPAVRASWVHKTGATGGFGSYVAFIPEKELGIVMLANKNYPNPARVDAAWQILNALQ
#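 AmpC (5.3 nM in the dispensed reagent) in 20 mM phosphate pH 7.0 with 0.01% (detergent screen) or 0.0001% Triton X-100 was preincubated with compounds for 15 min at room temperature. Nitrocefin was then added from an 800 uM solution, and hydrolysis was followed at 480 nm.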
# AmpC no deterg = inhibitors of E. coli AmpC beta-lactamase without detergent; Potency, µM (highest dose often 57.1 µM), usual class: inhibitors; P00811; 0.52% of 330,000 active; AID 485341; AmpC nitrocefin hydrolysis, absorbance 480 nm, 0.0001% Triton; note: nearly all actives have a fitted effect of over 20% in size
#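 AmpC (5.3 nM in the dispensed reagent) in 20 mM phosphate pH 7.0 with 0.01% (detergent screen) or 0.0001% Triton X-100 was preincubated with compounds for 15 min at room temperature. Nitrocefin was then added from an 800 uM solution, and hydrolysis was followed at 480 nm.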
# Pf growth 48h = P. falciparum growth inhibition at 48 hours (one generation); 5.9% of 310,000 active; Potency, µM (highest dose often 28.7 µM), hits mostly inhibitors; P. falciparum luciferase growth in erythrocytes, 48 h
#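 Here the parasites carry a stable luciferase gene and grow inside erythrocytes in Albumax-based RPMI medium with compound for one erythrocytic cycle. Activity is scored as loss of luminescent signal.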
# AMA1-RON2 inh = disrupts binding of P. falciparum AMA1 to RON2 | Potency, µM (doses to about 58.2 µM), hits mostly inhibitors | 0.2% of 360,000 active | AlphaScreen AMA1-biotinylated RON2 peptide binding; note: nearly all actives have a fitted effect of over 45% in size
#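 AMA1 (3D7) with his tag at 25 nM final met compounds first, then biotinylated RON2 peptide at 25 nM; detection used donor plus acceptor beads, 10 µg/mL apiece, read by AlphaScreen after 30 min at room temperature.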
# Numbers stand for hits; - = inactive; ? = inconclusive; . = not tested or not shown; [ ] = dose if it differs, or a comment. Only some compounds are listed: those with a hit (about 11% of all), similar ones and a draw of the others. Calls come from the whole dose curve; as a rule, active = well fitted curve in the direction sought with a large enough effect; inconclusive = small, poorly fitted or top-dose-only effect, or another doubt; inactive = no such curve, though single readings can be large; an effect the other way counts as inactive or inconclusive.
SMILES,Pf growth 96h,HCV inhibitor,AmpC detergent,AmpC no deterg,Pf growth 48h,AMA1-RON2 inh
COC(=O)[C@@]1(C)[C@H]2C(=O)N(C)C(=O)[C@H]2[C@H]2CN=C(SCc3ccc(C#N)cc3)N21,.,0.56µM,.,-,.,-
C/C(=N\NC(=O)c1ccncc1)c1ccc(N2CCOCC2)cc1,-,-,?,-,-,-
COc1ccc(CC(=O)Nc2ccc(S(=O)(=O)N(C)C)cc2)cc1OC,-,-,-,-,-,-
Cc1ccc(N2CCN(/N=C/c3ccccc3[N+](=O)[O-])CC2)cc1,?,-,-,-,-,?
COc1ccc(C(F)(F)F)cc1NC(=O)c1nc2nc(C)cc(C(F)F)n2n1,?,-,-,-,3.7µM,-
C=C1C(CCl)(CCl)C2(Cl)C(Cl)C(Cl)C1(Cl)C2(Cl)Cl (stereo unspecified),2.69µM,.,.,.,1.9µM,.
N#C/C(=C\c1ccc(-c2ccc(C(=O)O)cc2)o1)C(=O)Nc1ccc(F)cc1,9.28µM,-,-,-,-,-
O=C(Nc1cccc(-c2cnc3ccccc3n2)c1)C1CC(=O)N(c2ccccc2)C1 (stereo unspecified),-,13µM,-,-,-,-
Cc1ccc2nc(Nc3ccc(C)c(F)c3)c3nncn3c2c1,.,.,-,.,.,.
COC(=O)c1ccc(Oc2nc3c(c(=O)n(C)c(=O)n3C)n2Cc2ccc(Cl)c(Cl)c2)cc1,.,.,-,.,.,.
Cc1ccc(C(=O)NCc2ccc(N3CCN(C(=O)OC(C)(C)C)CC3)cc2)cc1,-,-,-,-,-,-
COc1ccc(OC)c2sc(N3CCCCC3)nc12,-,13µM,-,-,-,-
CCOC(=O)C1(Cc2cccc(OC)c2)CCN(Cc2cccc(O)c2)CC1,?,-,-,-,?,-
O=C(Cn1nc(-c2ccccc2)nc(Cc2ccccc2)c1=O)Nc1ccc(Cl)cc1,.,.,-,.,.,.
CCOc1ccccc1NC(=O)CCCc1nc(-c2ccccc2Cl)no1,.,.,-,.,.,.
CCCOC(=O)c1ccc(Oc2c(-c3ccc(OCC)cc3O)n[nH]c2C)cc1,-,?,-,-,5.22µM,-
Cc1cc(C)c2nc(NC(=O)[C@@H](NC(=O)c3cccc(S(=O)(=O)N4CCOCC4)c3)C(C)C)sc2c1,6.6µM,?,-,-,9.3µM,-
CN1CCN(CC(=O)c2cc(C(C)(C)C)c(O)c(C(C)(C)C)c2)CC1,-,?,-,-,?,-
COC(c1ccccc1)c1c(-c2ccccc2)nn(C)c1Cl (stereo unspecified),11.7µM,-,-,-,13.1µM,-
CCOc1ccc(C(=O)Nc2nc(-c3ccc(Br)cc3)ns2)cc1,.,.,-,.,.,.
CCOCc1cc(CN2CCN(c3cccc(Cl)c3)CC2)c(O)c2ncccc12,.,.,-,.,.,.
Nc1ccc(-c2nc3ccccc3s2)cn1,-,25µM,-,-,-,-
CCn1ncc(CN2CCC(Oc3cc(C(=O)NC4CC4)ccc3OC)CC2)c1C,1.04µM,.,-,-,-,-
Cc1ccc(NC(=O)Cn2cc(S(=O)(=O)N3CCN(c4ccccc4F)CC3)c3ccccc3c2=O)cc1F,.,.,-,.,.,.
COc1ccc(C(CCN2CCCC(C)C2)c2c(OC)cc(OC)c3c(-c4ccccc4)cc(=O)oc23)cc1 (stereo unspecified),5.9µM,-,-,-,12µM,-
SMILES,Pf growth 96h,HCV inhibitor,AmpC detergent,AmpC no deterg,Pf growth 48h,AMA1-RON2 inh
Cc1oc(-c2ccc(Cl)cc2)nc1CS(=O)CC(=O)NCc1ccccc1 (stereo unspecified),-,-,-,-,-,-
CCCNC(=O)C1Cc2cc(S(=O)(=O)N3CCCCCC3)ccc2N1C(C)=O (stereo unspecified),.,.,-,.,.,.
O=C1C2=C(Nc3ccccc3SC2c2ccco2)c2ccccc21 (stereo unspecified),-,?,-,-,0.329µM,?
CCOC(=O)[C@H]1[C@H]2COc3ccc(Br)cc3[C@@H]2N2C(=O)CN(Cc3ccc(C)cc3)C(=O)[C@@]12C,?,-,-,-,15µM,-
O=C(NCc1ccc(Cl)cc1)C1(c2cccs2)CCOCC1,.,.,-,.,.,.
CCN(CC)S(=O)(=O)c1ccc(C)c(NC(=O)COc2ccc3c(C)cc(=O)oc3c2)c1,-,-,-,-,-,-[11.6 µM]
Cc1cc(Nc2nnnn2-c2ccccc2)n(-c2ccc(Cl)cc2)n1,.,?,-,-,4.65µM,-
COc1c(CC=C(C)C)c(O)cc2oc(=O)c3c4ccc(O)cc4oc3c12,.,4µM,.,.,.,-
CCOC(=O)C(CC)Sc1ccc2nnc(CCNS(=O)(=O)c3ccc(C)cc3)n2n1 (stereo unspecified),.,.,-,.,.,.
Cc1ccccc1C(=O)Nc1ccc(OCc2cc(=O)n3ccccc3n2)cc1,.,.,-,.,.,.

# Screening data deposited in PubChem by National Center for Advancing Translational Sciences (NCATS).
